Test results published in PubChem BioAssay AID651681 (Broad Institute, 2012).

molecular target: Cyclin-dependent kinase 2 (Homo sapiens) + Cyclin-A2 (Homo sapiens) (UniProt P20248+P24941); test: CDK2/cyclin A inhibitors, off-target check, dose response, selectivity assay for Dyrk1A inhibitor project, biochemical, dry powder, set 3 (AID 651681); conditions: CDK2/cyclin A ADP-Glo luminescence, histone H1 peptide; series mostly up to 10 µM; inhibition: at the top concentration
Sequence (P20248 whole entry, looked up, one chain of several): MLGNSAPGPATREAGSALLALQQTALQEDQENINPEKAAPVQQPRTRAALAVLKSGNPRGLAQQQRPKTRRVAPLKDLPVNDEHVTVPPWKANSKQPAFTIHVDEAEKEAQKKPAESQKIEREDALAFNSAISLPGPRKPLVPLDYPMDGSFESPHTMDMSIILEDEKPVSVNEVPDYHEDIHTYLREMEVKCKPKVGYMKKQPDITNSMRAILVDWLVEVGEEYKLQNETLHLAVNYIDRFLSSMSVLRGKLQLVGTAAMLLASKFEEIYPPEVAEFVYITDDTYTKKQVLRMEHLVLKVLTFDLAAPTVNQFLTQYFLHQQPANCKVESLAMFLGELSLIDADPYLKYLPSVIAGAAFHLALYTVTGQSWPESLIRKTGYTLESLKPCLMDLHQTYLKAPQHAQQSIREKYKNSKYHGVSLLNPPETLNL

inhibition, inactive:
COc1ccc(C2=Nn3c(nnc3-c3cccnc3)SC2)cc1OC 7.94%
CN(CC(=O)Nc1nc2ccccc2s1)S(=O)(=O)c1ccc(Cl)cc1 -5.95%
COc1ccc(S(=O)(=O)N2CCCC(C(=O)Nc3nc4ccccc4s3)C2)cc1 (stereo not drawn) -4.81%
CCOc1ccc2nc(NC(=O)C3CCCN(S(=O)(=O)c4cccc5cccnc45)C3)sc2c1 (stereo not drawn) -2.57%
COc1ccc(-c2csc(NC(=O)CSCC(=O)N3CCCC3)n2)cc1 -7.89%
Clc1ccc(CSc2nc(Nc3ccc4c(c3)OCO4)c3ccccc3n2)cc1 1.9%
COc1ccc(C2=Nn3c(nnc3-c3ccncc3)SC2)cc1 9.2%
COc1ccc2c(Cl)c(C(=O)NC(C)C)sc2c1 6.28%
C=CCn1cnc2scc(-c3ccc(OC)cc3)c2c1=O -4.85%
COc1ccc2nc(NC(=O)C3CCCN(S(=O)(=O)c4cccc5nsnc45)C3)sc2c1 (stereo not drawn) -0.944%
COc1ccc2nc(NC(=O)CN(C)S(=O)(=O)c3ccc(F)cc3)sc2c1 -9.78%
Cc1csc(NC(=O)C2CCCN(S(=O)(=O)c3cccc4nonc34)C2)n1 (stereo not drawn) 10.9%
CN(CC(=O)Nc1nc2ccc(F)cc2s1)S(=O)(=O)c1ccc(Cl)cc1 -5.71%
COc1ccc2c(Cl)c(C(N)=O)sc2c1 -7.83%
COc1ccc(NC(=O)C2CCCN(S(=O)(=O)c3cccc4nonc34)C2)cc1 (stereo not drawn) -3.75%
Cc1ccc(S(=O)(=O)N(C)CC(=O)Nc2nc3ccc(Cl)cc3s2)cc1C -1.34%
Cc1sc(NC(=O)CSCc2ccccc2)nc1-c1ccccc1 -1.28%
COc1ccc2nc(NC(=O)C3CCN(S(=O)(=O)c4ccc(C)cc4)CC3)sc2c1 -2.31%
